Assay outcomes from PubChem.
A selection: hits, their analogues and other compounds. The true share with any hit is near 2.4%.
CRFBP-R2 block – antagonists of CRF-BP/CRF-R2 complex, primary screen, cell-based, HEK293, calcium dye fluorescence, uHTS | inhibition, % at 11.8 µM | hit rate 0.59% among 350,000 | CRF-induced calcium fluorescence;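 active means inhibition of the ligand-induced calcium signal above about 50% at the single tested concentration, limit read from the data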
ABHD5-PLIN5 inh – ABHD5-PLIN5 interaction inhibitors, primary screen, cell lysate, split luciferase complementation, luminescence; Perilipin-5 (Homo sapiens) + 1-acylglycerol-3-phosphate O-acyltransferase ABHD5 (Homo …; Split G. princeps luciferase complementation, 4 h; inhibition, % at 4 µM; hit rate 0.78% among 360,000; AID 602281, 2012;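 active means inhibition above the mean inhibition across every tested compound plus 3 SD, cut at about 22% in these data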;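 further: 0% = DMSO only wells and the 100% control is not disclosed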
TLR4 MyD88 comp – inhibitors of TLR4-MyD88 association in cells, primary screen, cell-based, HeLa CL3-4, BLA complementation, FRET ratio. Toll-like receptor 4 (Homo sapiens) + Myeloid differentiation primary response protein …. HeLa CL3-4 TLR4/MyD88 BLA complementation. inhibition, % at 8.4 µM. hit rate 0.18% among 200,000; in the data active means inhibition above about 25%;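 further: 0% = vehicle and 100% = reference inhibitor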
TLR9-MyD88 block – inhibitors of TLR9-MyD88 association in cells, primary screen, cell-based, CHO, BLA complementation, fluorescence; Toll-like receptor 9 (Homo sapiens) + Myeloid differentiation primary response protein …; CCF4 FRET ratio; inhibition, % at 4.98 µM; hit rate 0.21% among 340,000;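 active means inhibition above the mean over all tested compounds plus 3 SD, cut at about 21% in these data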;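 further: 0% = DMSO only wells and 100% = clavulanate BLA inhibitor control wells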
m5-HT2A agonist – mouse Htr2a agonists via beta-arrestin recruitment, primary screen, cell-based, luminescence. 5-hydroxytryptamine receptor 2A (Mus musculus), P35363. CHO-K1 mHTR2A beta-arrestin complementation; percent of 30 µM serotonin response. activation, % at 7.6 µM. hit rate 0.66% among 360,000. AID 624169, 2012;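 active means activation above a run cutoff, the mean activation of all tested compounds plus 3 SD, cut at about 14% in these data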;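 further: 0% = plate median of compound wells and 100% = 30 µM serotonin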
NOD2 RIPK2 PPI – NOD2-RIPK2 binding disruptors in cells, primary screen, fluorescence, CHO cells, BLA complementation | CCF4 ratio | inhibition, % at 4.98 µM | hit rate 0.38% among 360,000 | AID 624267, 2012; in the data active means inhibition above about 21%;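 further: 0% = vehicle only and 100% = reference blocker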
Target sequence (O43353 whole entry, looked up): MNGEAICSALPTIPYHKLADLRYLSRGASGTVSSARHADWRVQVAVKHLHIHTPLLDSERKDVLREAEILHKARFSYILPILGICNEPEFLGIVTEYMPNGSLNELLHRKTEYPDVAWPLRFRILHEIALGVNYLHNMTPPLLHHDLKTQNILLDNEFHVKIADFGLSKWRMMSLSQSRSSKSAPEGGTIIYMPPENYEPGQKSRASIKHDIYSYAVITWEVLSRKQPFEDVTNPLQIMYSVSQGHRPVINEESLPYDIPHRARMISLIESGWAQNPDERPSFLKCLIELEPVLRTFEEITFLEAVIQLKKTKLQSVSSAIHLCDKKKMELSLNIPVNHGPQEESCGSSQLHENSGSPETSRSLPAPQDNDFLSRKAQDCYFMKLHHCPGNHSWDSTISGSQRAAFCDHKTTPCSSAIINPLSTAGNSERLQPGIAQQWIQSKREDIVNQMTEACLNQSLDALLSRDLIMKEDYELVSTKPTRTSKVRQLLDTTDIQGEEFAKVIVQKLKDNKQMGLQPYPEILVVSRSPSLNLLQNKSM
* hit, by the source's call; . = not tested or not shown.

SMILES | CRFBP-R2 block | ABHD5-PLIN5 inh | TLR4 MyD88 comp | TLR9-MyD88 block | m5-HT2A agonist | NOD2 RIPK2 PPI
Cc1nnc(NC(=O)C2CCCN(c3ncccn3)C2)s1 (stereo not drawn) | 56* | -3 | 2 | 0 | 4 | -10
COc1ccc(-c2nnc(SCc3ccccc3F)o2)cc1OC | 36 | -1 | -1 | 4 | -4 | 11
O=C(Oc1ccc(F)cc1)c1cccnc1 | 2 | 12 | . | 2 | 6 | -7
CCOC(=O)N1CCN(Cc2nc3c(c(=O)n(C)c(=O)n3C)n2CCC(C)C)CC1 | 129* | -2 | 9 | 13 | 0 | -5
CCOC(=O)C1CCCN(C(=O)Cn2sc3nc(C)cc(C)c3c2=O)C1 (stereo not drawn) | 11 | 64* | 10 | 9 | 6 | 18
CCN(CCO)Cc1csc2cccc(Br)c12 | 83* | 2 | 3 | -7 | -4 | 6
C/C(=N\NC(=O)c1cccc(Cl)c1)C1C(=O)c2ccccc2C1=O | 85* | -1 | 5 | 1 | 1 | 5
C[C@H]1CN([C@@H](C)CO)C(=O)CCCn2cc(nn2)CO[C@@H]1CN(C)C(=O)NC1CCCCC1 | . | 16 | . | . | 2 | -7
O=c1cccc(-c2ccc3ccccc3c2)o1 | . | 5 | . | . | -5 | -6
Cn1c(=O)cc(OCC(=O)NCCCN2CCN(c3ccccc3F)CC2)c2ccccc21 | -32 | 1 | -9 | -15 | 25* | 1
O=C(Nc1cccc(C(F)(F)F)c1)c1ccc2nc(-c3ccco3)c(-c3ccco3)nc2c1 | 0 | 38* | -7 | 6 | 16* | -10
CCOC(=O)N1CCN(C(=O)C[C@@H]2C[C@@]3(C(=O)OC)CC(C)(C)CC=C3N(CCc3ccc(OC)c(OC)c3)C2=O)CC1 | . | 3 | . | . | 5 | 1
C#CCOCCOCCOCCNc1nc(N2CCN(C(=O)CCCCCCCCCCNC(=O)[C@H](CCCCN)n3cc(C[C@@H](C)CC)nn3)CC2)nc(N2CCN(C(=O)CCCCCCCCCCNC(=O)[C@H](CCCN=C(N)N)n3cc(C[C@@H](C)CC)nn3)CC2)n1 | -48 | 63* | . | 34* | 3 | 73*
COc1cc(NC(=O)CSc2cc(C)c3cc(C)cc(C)c3n2)c(C(=O)O)cc1OC | 65* | 2 | . | -1 | -1 | -7
CCOc1ccc(-c2cc(C(=O)N3CCN(C)CC3)c3ccccc3n2)cc1 | -5 | -1 | 7 | 0 | -9 | 2
NC(CCc1ccccc1)c1csc(Nc2cnccn2)n1 (stereo not drawn) | . | -7 | . | . | -7 | 0
COCCn1c(C)cc(C(=O)COC(=O)c2cc3c(s2)CCC3)c1C | 64* | 9 | -4 | 6 | 5 | 6
CC1(C)Cc2ccccc2-c2c1c(=O)n(Cc1ccccc1)c1nnnn21 | 61* | -5 | 4 | -6 | -3 | -9
CC(=NCc1ccccc1)c1ccc(O)cc1O | -18 | 5 | . | -1 | 4 | 4
Fc1ccc(Oc2ccnc(Cl)n2)c(Cl)c1 | 53* | . | . | . | . | .
Cc1cc(Br)cn2c(Cc3ccsc3)c(C3CCCCC3)nc12 | . | -14 | . | . | 8 | -7
O=C(O)CCNC(=O)OCC1c2ccccc2-c2ccccc21 | 60* | 2 | . | -7 | 2 | -7
CCCCN(C(C)=O)c1c(CC)nc2ccc(C(=O)NCCOc3ccc(OC)cc3)cn12 | . | 7 | . | . | -2 | -3
C[C@@H](NC(=O)[C@@H]1CCCN1C(=O)[C@@H]1CCCN1C(=O)c1ccccc1)c1ccccc1 | . | 1 | . | . | 6 | 1
CC1(Cc2cccc(C#N)c2)C(=O)Nc2c(Cl)cccc21 (stereo not drawn) | . | -4 | . | . | 4 | 4
SMILES | CRFBP-R2 block | ABHD5-PLIN5 inh | TLR4 MyD88 comp | TLR9-MyD88 block | m5-HT2A agonist | NOD2 RIPK2 PPI
COc1ccc(C2(CNC(=O)/C=C\c3ccco3)CCCC2)cc1OC | -12 | 22* | 11 | -4 | -3 | 10
O=C(c1ccco1)N(CCC(c1ccccc1)c1ccco1)Cc1ccco1 (stereo not drawn) | -14 | 28* | 6 | -8 | -5 | -2
Cc1ccc(C(=O)/C=C/c2c[nH]c3ccccc23)cc1 | 6 | 0 | 25 | 16 | -5 | 25*
O=C(c1cccc(NS(=O)(=O)c2ccc(F)c(F)c2)c1)N1CCN(C(c2ccccc2)c2ccccc2)CC1 | 62* | 13 | 3 | -2 | 5 | -9
CC(=O)N1CCc2c(sc(NC(=O)c3ccc(S(=O)(=O)N(C)CC4CCCO4)cc3)c2C(N)=O)C1 (stereo not drawn) | 23 | 10 | . | -7 | 1 | -13
CC1=C(C(=O)OCc2ccccc2)C(c2ccc(C)cc2)NC(=O)N1 (stereo not drawn) | -6 | -2 | . | -1 | -6 | -4
O=C1C(=O)N(CCS(=O)(=O)c2ccccc2)c2ccc(Cl)cc21 | -2 | -17 | . | 9 | -3 | 12
OC[C@@H]1CN(Cc2ccco2)C[C@H](n2cnc3c(N4CCOCC4)ncnc32)O1 | . | -3 | . | . | 2 | -4
Oc1ccccc1-c1nc(NCCN2CCOCC2)c2ccccc2n1 | -26 | 22* | 4 | -2 | -2 | 13
CCCn1c(CN2CCN(C(=O)OCC)CC2)nc2c1c(=O)n(C)c(=O)n2C | 4 | -1 | -13 | 6 | -5 | 0
COc1ccc(C(C)(NC(C)=O)c2nc(-c3ccc(F)cc3OC)cs2)cc1 (stereo not drawn) | . | 3 | . | . | -7 | 5
CC(C)(CSc1ncccn1)NS(=O)(=O)c1ccccc1 | 66* | 4 | 12 | 8 | 1 | -7
O=c1ccoc2ccccc12 | . | 3 | . | . | -2 | -15
O=C(C/C=N\OCc1ccc([N+](=O)[O-])cc1)Nc1ccc(Br)cc1 | 84* | -2 | 8 | -7 | -5 | 11
CCOC1=C2[C@@H](CN(S(=O)(=O)c3ccc(C)cc3)[C@H]2c2ccccc2Cl)[C@H]2C(=O)N(Cc3ccccc3)C(=O)[C@H]2C1 | . | -9 | . | . | -6 | -5
COc1ccc(N2Cc3ccccc3C2=O)cc1 | 13 | -6 | . | 1 | -2 | 5
Cc1ccc(CN2C(=O)C(F)(F)Oc3ccccc32)cc1 | . | -7 | . | . | -5 | 8
COC(=O)c1cn(CC(C)n2c(=O)c3ccccc3n2Cc2cc(C(C)C)no2)nn1 (stereo not drawn) | . | -3 | . | . | 3 | 11
